# Bioassay records from PubChem.
# FBW7 activator: FBW7 E3 ligase activators, primary screen, biochemical, AlphaScreen, human; F-box/WD repeat-containing protein 7 (Homo sapiens), Q969H0; AlphaScreen FBW7–phospho-cyclin E peptide binding, activator screen; normalized activity (activation), % at 26.1 µM; hit rate 0.13% among 650,000; in the data active means normalized activity above about 1.9%;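 further: purified mutant Fbw7 with reduced substrate affinity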
# MITF primary: MITF inhibitors, primary screen, biochemical, AlphaScreen, human. Microphthalmia-associated transcription factor (Homo sapiens), O75030. AlphaScreen MITF homodimerization, bead proximity signal. inhibition, % at 2.6 µM. hit rate 0.91% among 650,000; in the data active means inhibition above about 50%;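 further: 0% = vehicle wells with protein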
# TEAD-YAP inh: TEAD-YAP interaction inhibition, primary screen, TEAD-YAP interaction inhibitor project, luminescence, HEK-TIYL cells; TEAD-Gal4/YAP UAS-luciferase luminescence; inhibition, % at 9.12 µM; hit rate 1.4% among 640,000; in the data active means inhibition above about 32%;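 further: 0% = median of test compound wells and 100% = reference inhibitor wells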
# GPR151 ag: activators of human GPR151, primary screen, cell-based, PathHunter beta-arrestin, luminescence. G-protein coupled receptor 151 (Homo sapiens), Q8TDV0. activation, % at 11.2 µM. PathHunter beta-arrestin GPR151 cells. hit rate 1% among 650,000; in the data active means activation above about 4.9%;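 further: 0% = median of compound wells and 100% = cells with positive control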
# Target sequence (Q8TDV0 whole entry, looked up): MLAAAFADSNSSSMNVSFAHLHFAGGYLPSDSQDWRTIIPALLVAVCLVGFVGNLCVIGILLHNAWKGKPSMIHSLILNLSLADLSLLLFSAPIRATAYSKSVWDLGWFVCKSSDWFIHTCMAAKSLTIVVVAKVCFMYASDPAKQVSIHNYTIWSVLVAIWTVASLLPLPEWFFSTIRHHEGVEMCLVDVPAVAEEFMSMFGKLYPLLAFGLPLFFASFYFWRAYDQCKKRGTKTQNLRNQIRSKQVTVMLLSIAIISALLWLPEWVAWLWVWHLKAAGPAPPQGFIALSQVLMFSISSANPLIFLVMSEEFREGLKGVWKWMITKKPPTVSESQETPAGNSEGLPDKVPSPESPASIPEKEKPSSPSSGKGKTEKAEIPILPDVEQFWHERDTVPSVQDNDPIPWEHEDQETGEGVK
# Active calls of the source: *. Rows were chosen to be rich in hits. Some 3.5% of all compounds tested hit in one or more screens of this group.
SMILES,FBW7 activator,MITF primary,TEAD-YAP inh,GPR151 ag
Cc1cccc(/C=N/NC(=O)c2ccco2)c1,0,-4,-74,0
O=C(Nc1ccccn1)c1cc2ccccc2o1,0,11,71*,-10
OC(COCc1ccccc1)Cn1cnc2ccccc21 (stereo unspecified),0,1,-5,2
c1cncc(CNc2ncnc3nc(-c4ccc(N5CCOCC5)nc4)[nH]c23)c1,0,-9,0,0
Cc1ccc(S(=O)(=O)NC(=O)Nc2ccccc2C(F)(F)F)cc1,0,4,4,0
COc1ccc(-c2nc(NCCc3ccc(O)cc3)c3ncn(-c4ccccc4)c3n2)cn1,0,-4,47*,4
Nc1nonc1-n1nnc(C(=O)N/N=C/c2cccs2)c1CN1CCc2ccccc21,0,-6,-1,2
Cc1cc(C)c(S(=O)(=O)Nc2ccc3c(c2)CCCN3C(=O)C(C)C)cc1C,2.0*,-7,2,1
O=C(CN1CCC(c2ccncc2)CC1)Nc1ccc(N2CCCCC2)cc1,0,8,6,0
CSc1nnc(NC(=O)c2ccccc2Cl)s1,0,22,39*,-11
COc1ccc(NC(=O)c2nn3c(C(F)(F)F)cc(-c4ccccc4)nc3c2Cl)cc1OC,0,20,4,-1
CCSC1=C(C#N)C(c2ccccc2Cl)C(C(=O)Nc2ccccc2C)=C(C)N1 (stereo unspecified),0,5,-4,0
COc1cccc(C2N(c3ccccc3)N=C(C(C)=O)N2c2ccc(C)c(C)c2)c1OCc1ccccc1 (stereo unspecified),0,-23,54*,1
O=C(CCCc1ccccc1)Nc1ccnn1C1CCN(Cc2ccn[nH]2)CC1,0,-11,4,-1
CCOC(=O)c1sc2nc(SCC(=O)c3ccccc3)n(Cc3ccc(Cl)cc3)c(=O)c2c1C,0,0,-9,-1
O=C(c1cc(-c2cccc(O)c2)on1)N1CCCCC1,0,16,67*,-3
O=C(NC1C2CC3CC(C2)CC1C3)c1ccc(CN2CCC(O)CC2)[nH]c1=O (stereo unspecified),0,1,4,-1
CC(=O)Nc1ccc(S(=O)(=O)N2CCN(c3c(C)cc(C)cc3C)CC2)cc1,0,-2,-5,1
COc1ccc(-c2cc(C(=O)N3CCN(c4ccccc4OC)CC3)c3ccccc3n2)cc1,0,-12,41*,1
COc1ccc(-c2[nH]nc3c2C(c2cccc(Cl)c2Cl)C(C#N)=C(N)O3)cc1OC (stereo unspecified),0,2,5,0
O=C(NNC(=O)c1ccccc1Br)c1ccc(Cl)cc1,0,-5,-14,1
COc1ccccc1-c1cc2ccccc2oc1=O,0,2,-13,0
O=C(CCCCC(=O)NNC(=O)CCc1ccccc1)NNC(=O)CCc1ccccc1,2.3*,10,2,-2
O=[N+]([O-])c1c(N2CCCCC2)ncnc1N1CCCCC1,0,5,-4,5
COCCN1C(=S)NC2c3ccccc3OC13CCCC23 (stereo unspecified),0,4,36*,0
SMILES,FBW7 activator,MITF primary,TEAD-YAP inh,GPR151 ag
COC(=O)c1cnc(Nc2ccc(OC)c(Cl)c2)c2ccccc12,2.4*,9,-13,0
CCOC(=O)C(CC(C)C)NC(=O)C(Cc1ccccc1)NC(=O)OC(C)(C)C (stereo unspecified),0,-4,1,0
Nc1ncnc(Nc2ccc(N=Nc3ccccc3)cc2)c1[N+](=O)[O-],0,17,3,0
COc1ccc(NC(=O)Cc2ccc(OC)c(OC)c2)c(OC)c1,0,7,4,-1
Oc1ccc(CCNc2nc(-c3ccc(N4CCOCC4)nc3)nc3c2ncn3-c2ccsc2)cc1,0,-10,65*,0
Cc1nc2ccccc2c2c1CC(C(C)(Cl)Br)O2 (stereo unspecified),0,-4,34*,0
Cc1ccc(CNC(=O)CSCc2ccc(C)cc2)cc1,2,13,9,-2
CCOC(=O)C1=C(C)NC(SCC(N)=O)=C(C#N)C1c1cccc([N+](=O)[O-])c1 (stereo unspecified),0,5,49*,0
c1cn(-c2ccc(Nc3ncc4ccc(-c5cn[nH]c5)cc4n3)cc2)cn1,0,24,96*,-1
COc1ccc(-c2nccc(Nc3cc(OC)c(OC)c(OC)c3)n2)cc1,0,0,60*,2
CCOc1cc(CO)ccc1OCc1ccc(C)cc1,0,20,-14,1
CC1=CC(=O)OC1Cc1ccncc1 (stereo unspecified),0,-8,41*,0
COCCCNc1nc(CN2CCN(c3ccc(OC)cc3)CC2)nc2ccc(C)cc12,0,-3,-3,0
COc1ccc2cc(S(=O)(=O)n3cnc4cc(C)c(C)cc43)ccc2c1,0,11,67*,1
CCOc1cc(/C=C2\SC(c3ccc(C)cc3)=NC2=O)cc(Br)c1O,0,10,-6,0
O=C1C(=O)N(Cc2ccc(Br)cc2)c2ccc([N+](=O)[O-])cc21,0,-14,33*,0
O=[N+]([O-])c1ccc(NC(c2ccccn2)c2ccc3cccnc3c2O)cc1 (stereo unspecified),-1,18,87*,1
CNc1cc(N2CCN(S(=O)(=O)c3ccccc3)CC2)ccc1[N+](=O)[O-],0,2,5,1
CCOc1ccc(NC(=O)c2cc(OC)c(OC)c(OC)c2)cc1,0,-2,55*,1
CNc1cc(F)cc(-c2ccnc(Nc3ccc(-n4nc(C)nc4C)cc3)n2)c1,0,31,59*,-2
CC(=O)Nc1nc(-c2ccc3c(c2)CCN3C(=O)C2CCCCC2)c(C)s1,0,20,78*,1
Cc1ccc(C2C(C#N)=C(N)Oc3c2ccc2cccnc32)cc1 (stereo unspecified),0,0,37*,2
COc1cc(NC(=O)Nc2cc(OC)c(Cl)cc2OC)c(OC)cc1Cl,0,-12,-9,0
COc1cc(/C=N/NC(=O)c2c(C)nc3ccc(Cl)cn23)cc(OC)c1OC,16*,-77,-2,0
O=C(CCCl)Nc1nc2c(s1)CCc1ccccc1-2,0,11,35*,1
Fc1ccc(CN2CCOCC2)c(F)c1,0,37,4,0
CC1=NN(c2cccc(C(=O)O)c2)C(=O)/C1=C\c1ccc(-c2ccc(Cl)c(C(=O)O)c2)o1,-1,74*,9,3
